Source: PubChem BioAssay AID540317 (National Center for Advancing Translational Sciences (NCATS), 2011)
The campaign covered roughly 390,000 compounds. About 2,200 (0.56%) were called active. Another 3% or so got no clear call; they are omitted. The call rests on the fitted dose curve; in most records, active means well fitted inhibition curve with a large enough effect; inconclusive means small, poorly fitted or top-dose-only effect; inactive means no such curve, though single readings can be large or run the other way. Shown is part of a subset that was picked to be rich in actives.

Molecular target: Chromobox protein homolog 1 (Homo sapiens) (UniProt P83916)
Sequence (P83916 whole entry, looked up): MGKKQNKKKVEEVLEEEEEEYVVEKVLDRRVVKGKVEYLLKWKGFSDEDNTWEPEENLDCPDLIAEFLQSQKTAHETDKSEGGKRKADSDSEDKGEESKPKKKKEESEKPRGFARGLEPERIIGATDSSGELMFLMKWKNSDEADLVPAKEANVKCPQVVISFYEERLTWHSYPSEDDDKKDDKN
Assay: HTS for Inhibitors of HP1-beta Chromodomain Interactions with Methylated Histone Tails; further: nearly all actives have a fitted effect of over 70% in size
Details: AlphaScreen HP1-beta / biotin-H3K9me3 peptide binding; series mostly up to 114 µM; activity change, negative = inhibition: at the top concentration
How it was run: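 Compound inhibition of the preformed complex between 50 nM HP1-beta and 50 nM biotinylated H3K9me3 peptide was read by AlphaScreen. Buffer was PBS pH 7.4 with 0.01% Tween-20. Incubations ran 30 min at room temperature, with 10 ug/mL donor/acceptor beads.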
Potency means the concentration at half of the fitted maximal effect.

Compound	activity change, negative = inhibition	Potency
Cc1ccc(C)c(Nc2nnc(-c3ccc(C)c(S(=O)(=O)N4CCCCC4)c3)c3ccccc23)c1	26.8% (inactive)	–
CCc1ccc(OCCCn2c(CCCNC(=O)C3CCCCC3)nc3ccccc32)cc1	27.3% [at 57 µM] (inactive)	–
COc1ccc(OCCCn2c(C3CC(=O)N(c4ccc(F)cc4)C3)nc3ccccc32)cc1 (stereo not given)	23% (inactive)	–
CCOCCCNC(=O)c1ccc2nc(CCc3ccccc3)oc2c1	19.6% [at 57 µM] (inactive)	–
CN(C)c1ccc(/C=C/C(=O)c2ccc(C(C)(C)C)cc2)cc1[N+](=O)[O-]	–	31.6 µM (active)
C=CCNC(=O)c1ccc2nc(-c3ccco3)c(-c3ccco3)nc2c1	-1.18% [at 57 µM] (inactive)	–
C=CS(=O)c1sc(Cl)c(N2CCOCC2)c1[N+](=O)[O-] (stereo not given)	–	44.7 µM (active)
Cc1ccc(CN2COc3cc(C)c4c(oc(=O)c5ccccc54)c3C2)cc1	32.2% (inactive)	–
COCCCn1c(SCC(=O)Nc2ccccc2)nnc1-c1ccncc1	3.76% (inactive)	–
COc1ccc(/C=C/C(=O)c2cc(Br)ccc(=O)c2O)cc1	–	50.1 µM (active)
CC(C)Cn1c(=O)c2ccccc2n2c(CCC(=O)N3CCN(c4cccc(Cl)c4)CC3)nnc12	19.7% (inactive)	–
COc1ccc(C(=O)Nc2c(Cl)cc(Cl)cc2C(=O)N2CCC(C)CC2)cc1	6.49% (inactive)	–
CCc1c(C)sc(NC(=O)C2c3ccccc3Oc3ccccc32)c1C(=O)OC(C)C	22.5% (inactive)	–
O=C(Nc1cccc2cccnc12)c1cccc2c(Br)cccc12	44.8% (inactive)	–
COc1ccc(C(CCN2CCOCC2)c2c(OC)cc(OC)c3c2OC(=O)CC3c2ccc(OC)cc2)cc1 (stereo not given)	-21.1% (inactive)	–
CCCC(=O)NC(=S)Nc1ccc(CN2CCOCC2)cc1	32.7% (inactive)	–
O=C(Nc1ccc(Br)cc1)c1ccc(Br)c(S(=O)(=O)NCc2ccccc2)c1	-11% (inactive)	–
O=C(CCNC(=O)c1ccc([N+](=O)[O-])cc1)NC1CCCCC1	-12.6% (inactive)	–
COc1ccc(N2CCC(CNC(=S)Nc3c(C)cccc3C)C2)cc1 (stereo not given)	–	20 µM (active)
CCOc1ccc(N2CC(C)Cn3c2nc2c3c(=O)n(Cc3c(F)cccc3Cl)c(=O)n2C)cc1 (stereo not given)	46.2% (inactive)	–
CCCN1CCN(CCCNC(=O)Cn2nc(CC)n3c(cc4occc43)c2=O)CC1	29.7% (inactive)	–
O=C(NCc1ccccc1)c1cccc(NC(=O)N2CCSc3ncccc32)c1	45.2% (inactive)	–
COc1ccc(C)cc1N(C)C(=O)c1c(C)oc2ncnc(N3CCOCC3)c12	5.31% (inactive)	–
CCOC(=O)N1CCN(C(c2cccnc2)c2ccc3cccnc3c2O)CC1 (stereo not given)	–	8.91 µM (active)
COc1ccc(N2CCN(c3cc(C)nc4nncn34)CC2)cc1	19.4% (inactive)	–

Compound	activity change, negative = inhibition	Potency
CC(=O)N1CCCc2cc(S(=O)(=O)N3CCC(C(=O)NC4CCCCC4)CC3)ccc21	14.9% [at 57 µM] (inactive)	–
CC1CCN(C(=S)c2cccc(O)c2)CC1	-6.99% (inactive)	–
O=C(Nc1ccccc1Br)c1cc(CN2CCCC2)on1	13.6% (inactive)	–
COc1ccc(-c2nn3c(-c4ccc(OC)cc4)nnc3c3ccccc23)cc1	33.3% (inactive)	–
COc1ccc(C(=O)COC(=O)C(O)c2ccccc2)c(OC)c1 (stereo not given)	24.5% (inactive)	–
CCOc1cccc2c1N[C@@H](c1ccc(C(=O)O)cc1)[C@H]1CC=C[C@@H]21	–	35.5 µM (active)
Cc1cc([N+](=O)[O-])c(N2CCC[C@@H]2C(=O)O)c([N+](=O)[O-])c1	22.6% (inactive)	–
Cc1ccc(-c2nc(S(=O)(=O)c3ccc(C)cc3)c(N3CCCCCC3)o2)cc1	-4.1% (inactive)	–
COc1ccc(-c2nc(=N)sn2-c2ccccc2)cc1	–	14.1 µM (active)
FC(F)(F)C1CCCN(c2nsc3ccccc23)C1 (stereo not given)	–	3.16 µM (active)
COc1ccc(OC)c(-n2nnc(-c3nc(-c4cc(OC)c(OC)c(OC)c4)no3)c2C)c1	9.72% (inactive)	–
O=C(C1CCC1)N1CCN(S(=O)(=O)c2ccc([N+](=O)[O-])cc2)CC1	31.4% (inactive)	–
COc1cccc(CNC(=O)CCc2nc(-c3ccc(C)cc3)no2)c1	58.9% (inactive)	–
CCCn1c2ccccc2c2cnn(CC(=O)N(C)c3ccccc3CC)c(=O)c21	-12.7% (inactive)	–
CCOC(=O)C1=C(c2ccc(OC)cc2)C(=O)c2ccccc2C1=O	–	31.6 µM (active)
CC(Sc1oc(-c2ccco2)nc1S(=O)(=O)c1ccc(Br)cc1)c1ccccc1 (stereo not given)	5.19% (inactive)	–
COc1ccc(CNC(=O)CCc2c(C)nn(-c3ccc(N4CCCC4)nn3)c2C)cc1	59.8% (inactive)	–
O=c1ccc2c(-c3ccccc3S(=O)(=O)O)c3ccc(O)c(O)c3oc-2c1O	–	1 µM (active)
CCc1ccc(NC(=O)C(C)OC(=O)/C=C/c2cccc([N+](=O)[O-])c2)cc1 (stereo not given)	12.7% (inactive)	–
CCCNC(=O)C1CCN(c2nc3ccc(C)cc3[nH]2)CC1	17.6% [at 57 µM] (inactive)	–
CC(=O)c1ccc(N2CCN(CC(=O)Nc3ccccc3N3CCOCC3)CC2)cc1	34.2% (inactive)	–
COc1ccc(Cn2ccn(Cc3cccc(OC)c3)c(=O)c2=O)cc1	18.3% (inactive)	–
COC(=O)c1ccc(NC(=O)CSc2n[nH]c(-c3ccccc3)n2)cc1	32.5% [at 57 µM] (inactive)	–
COc1ccc(/C=C2/C(=O)OCc3cc(OC)c(OC)cc32)c(OC)c1	1.57% (inactive)	–
COc1ccc(Cl)cc1NC(=O)c1sc2nc3c(cc2c1N)CN(C)CC3	16.1% (inactive)	–

Compound	activity change, negative = inhibition	Potency
C/C=C(\C)C(=O)N1CC2(CC(c3cccc(NC(=O)CCCCC)c3)=NO2)C[C@@H]1C(N)=O (stereo not given in full)	13.4% (inactive)	–
COC(=O)c1ccc(OC)c(Cn2c(=O)n(Cc3ccccc3)c(=O)c3c2c2cc(OC)ccc2n3C)c1	10.2% (inactive)	–
CCCN(C(=O)Cn1ncc2c([nH]c3ccc(C)cc32)c1=O)c1ccccc1C	5.82% (inactive)	–
COCCNc1ncnc2c1c(-c1ccccc1)cn2-c1ccc(C)c(Cl)c1	28.5% (inactive)	–
O=C(CCc1cn(Cc2ccc(F)cc2)c2ccccc12)NC1CCCCC1	9.66% (inactive)	–
COc1ccc(CCNC(=O)c2ccc(CSCc3ccc(C)cc3)o2)cc1OC	-13.4% (inactive)	–
COc1ccc(C2CC(=O)N(Cc3ccccc3C)c3c2c(C)nn3-c2nc(C)cc(C)n2)c(OC)c1 (stereo not given)	39.1% (inactive)	–
Cc1cc(C=O)c(C)n1-c1ccc(NC2CCCCC2)c([N+](=O)[O-])c1	–	25.1 µM (active)
Oc1c(CN2CCOCC2)ccc(CN2CCOCC2)c1O	–	15.8 µM (active)
CN(C)c1ccc(C(CC(=O)O)C(=O)O)cc1 (stereo not given)	3.78% (inactive)	–
Cc1ccc(NC(=O)C2CCN(S(=O)(=O)c3cc(-c4noc(C)n4)ccc3C)CC2)c(C)c1	46.4% (inactive)	–
COc1ccc2c(c1)C(=C(C#N)C#N)C(=O)N2CCc1ccccc1	–	39.8 µM (active)
COc1ccc(N2C(=O)/C(=C\c3ccco3)N=C2SCC(N)=O)cc1Cl	17.6% (inactive)	–
Cc1cc(F)ccc1NC(=S)NCCc1ccccc1	36.4% (inactive)	–
Cc1ccc(Cl)cc1NC(=O)NC1COc2ccccc2C1 (stereo not given)	18% [at 57 µM] (inactive)	–
Brc1nc2ncnc(NCc3ccco3)c2[nH]1	7.51% [at 57 µM] (inactive)	–
C=CCN(CC=C)CCOc1ccccc1[N+](=O)[O-]	–	39.8 µM (active)
C=CCn1c(CCc2ccc(OC(C)C)cc2)n[nH]c1=S	9.44% (inactive)	–
Clc1ccccc1CSc1nnc(-c2ccco2)c(-c2ccco2)n1	–	20 µM (active)
CC(=O)N(C1=C(Cl)C(=O)c2ccccc2C1=O)c1ccc(C(=O)O)cc1	–	7.94 µM (active)
Cc1c(Cl)cccc1NC(=O)C(=O)NCCc1csc2nc(-c3ccccc3F)nn12	14.2% [at 57 µM] (inactive)	–
CCCCC(=O)OC1=CN(Cc2ccccc2)S(=O)(=O)c2ccccc21	107% (inactive)	–
O=C(NCc1ccc2c(c1)CCN2C(=O)c1ccccc1)Nc1cc(F)ccc1F	-2.95% [at 57 µM] (inactive)	–
Cc1ccc(C(=O)Nc2nc(-c3ccccc3)ns2)cc1	51.4% (inactive)	–
CCC(=O)Nc1cccc(C(=O)OCc2cc(=O)n3nc(CC)sc3n2)c1	27.5% (inactive)	–

Compound	activity change, negative = inhibition	Potency
S=C(Nc1ccc(Cl)cc1Cl)N1CCCC1	27.6% (inactive)	–
COc1ccc(C2=NC3(CCCCC3)N(CC(=O)Nc3ccc(C(C)C)cc3)C2=O)cc1	46.8% (inactive)	–
COc1cc(NC(=O)c2cc3ccc4cccnc4c3[nH]2)cc(OC)c1OC	21.2% (inactive)	–
COc1ccc(NC(=O)CN(C)C(=O)c2ccc(NC3CC3)c([N+](=O)[O-])c2)cc1	-5.96% (inactive)	–
CCOC(=O)c1cc2c(=O)n3ccccc3nc2n(CC2CCCO2)c1=NC(=O)c1ccccc1F (stereo not given)	33.6% (inactive)	–
CC(=O)OCC(NC(=O)C(Cc1ccccc1)NC(=O)OC(C)(C)C)C1OC(n2ccc(=O)[nH]c2=O)C(OC(C)=O)C1OC(C)=O (stereo not given)	30.5% (inactive)	–
CCOc1ccc(NC(=S)NC(=O)/C=C/c2ccc(OC)cc2)c([N+](=O)[O-])c1	-2.89% (inactive)	–
Cc1cc(=O)n(C)c(=O)n1CCCNc1ccccc1	–	56.2 µM (active)
Cc1ccc(C(=O)O)cc1-c1ccc(/C=C2\SC(=O)N(CC(=O)Nc3ccc4c(c3)OCO4)C2=O)o1	–	79.4 µM (active)
COC(=O)C1=C(C)N(c2ccc(C)cc2)/C(=C/c2ccc(O)cc2)C1=O	24.6% (inactive)	–
O=C(NCc1ccccc1)c1cc(-c2cccc(Cl)c2)on1	30% (inactive)	–
CCOc1ccc(NC(=O)CCc2c(C)nn(-c3ccc(N4CCCC4)nn3)c2C)cc1	43.1% (inactive)	–
Cn1nnc2c(N3CCN(c4ccccc4)CC3)ncnc21	7.88% (inactive)	–
Cc1ccc(Cl)cc1N(C)C(=O)Cn1nc(Cc2cccnc2)c2ccccc2c1=O	13.5% (inactive)	–
Cc1cccc(Nc2cc(C)nc(-n3nc(C)cc3C)n2)c1	25.9% [at 57 µM] (inactive)	–
CCOc1ccc(S(=O)(=O)c2cn(Cc3ccc(OC)cc3)c3ccc(F)cc3c2=O)cc1	43.2% (inactive)	–
Cc1cc(C)cc(NC(=O)Cc2csc(C)n2)c1	23.5% (inactive)	–
CCOC(=O)c1c(C)n(S(=O)(=O)c2ccc(C)cc2C)c2ccc(NS(=O)(=O)c3ccc(C)cc3C)cc12	17.2% (inactive)	–
Nc1[nH][nH]c(=O)c1N=Nc1ccc2c(c1)OCO2	3.77% (inactive)	–
CCCCc1nn2c(=O)cc(COC(=O)c3ccccc3NC(=O)C(C)(C)C)nc2s1	32.6% (inactive)	–
Fc1ccc(C(Nc2ccc(Cl)c(C(F)(F)F)c2)c2nnc(-c3ccccc3)o2)cc1 (stereo not given)	34% (inactive)	–
O=C(CN1CCN(c2ccc(O)cc2)CC1)Nc1ccc(-c2ccccc2)cc1	–	79.4 µM (active)
COc1cccc(C(=O)CC(=O)C(=O)Nc2ccc([N+](=O)[O-])cc2C)c1	22.1% (inactive)	–
COC(=O)c1ccccc1NC(=O)Cn1c(=O)n(-c2cccc(C(F)(F)F)c2)c(=O)c2c(C)c(C)sc21	12.3% (inactive)	–
COc1cc(/C=C/C(=O)O)cc(S(=O)(=O)Nc2ccccc2C(=O)NCCc2ccccc2)c1OC	4.3% (inactive)	–
